Source: PubChem BioAssay (National Center for Advancing Translational Sciences (NCATS))
The list is not random: actives were taken first. Their share in the collection is about 21%.
Pf growth 48h: inhibits P. falciparum growth in the first generation, 48 h. 5.9% of 310,000 active. P. falciparum luciferase growth in erythrocytes, 48 h. Potency, µM (series often up to 28.7 µM), for inactives: at the top dose activity change, negative = inhibition, actives largely listed as inhibitors. AID 504832; also: potency is read from the fitted curve at half-maximal effect; % is scaled to controls: 0 for no effect and ±100 for the full control effect
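Compounds are pin-transferred into medium, infected erythrocytes (2% hematocrit, 0.1% parasitemia final) are added, and plates sit one parasite generation at 37 C in 5% CO2. Detection reagent is then added and luminescence measured.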
CHX counter: counter-screen for Shiga toxin inhibitors: cycloheximide protein synthesis inhibition; cell reporter, cycloheximide protein synthesis inhibition counterscreen; max response, %; 12% of 300,000 active; AID 2314; in the data active = max response mostly above about 13%, no sharp cut-off; inactive = mostly below about 14%; also: read at 38.3 µM for the half of the compounds with a filed dose; 0% is about no effect
NS1 function inh: influenza NS1 inhibition. Potency, µM (series often up to 46.1 µM), without a hit: at the highest dose activity, positive = more growth. 0.4% of 270,000 active; calls by dose curve; also: potency is read from the fitted curve at half-maximal effect; actives are rising curves; nearly all actives have a fitted effect of over 50% in size
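Read-out: OD600 growth recovery of NS1-expressing budding yeast. Cells grown overnight at 30C in -URA glucose medium, washed, resuspended and diluted 1:100 in 2% galactose assay medium, pH 6.0. Same strain lacking NS1 served as positive control.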
Shiga inhibitor: Shiga toxin inhibition. 9.2% of 290,000 active. Vero cells, Shiga toxin protein synthesis inhibition reporter. inhibition, % at 38.7 µM; in the data active = inhibition mostly above about 28%, no sharp cut-off; inactive = mostly below about 43%; also: 0% is about no effect
Pf growth 96h: P. falciparum growth inhibition at 96 hours; P. falciparum luciferase reporter growth, 96 h; Potency, µM (doses to about 28.7 µM), inactives show at the highest dose activity change, negative = inhibition, hits mostly inhibitors; AID 504834; 6.9% of 320,000 active; also: potency is read from the fitted curve at half-maximal effect; % is scaled to controls: 0 for no effect and ±100 for the full control effect
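96 h incubation, 37 C, 5% CO2, of luciferase-reporter P. falciparum-infected RBCs (2% hematocrit, 0.05% parasitemia final) with test compounds; endpoint luminescence.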
Sm TGR inh: inhibitors of Schistosoma mansoni thioredoxin glutathione reductase; purified TGR, DTNB reduction, TNB absorbance 405 nm; Potency, µM (titrated, usually from 114 µM), for inactives: at the highest dose activity change, negative = inhibition, hits mostly inhibitors; 3% of 360,000 active; AID 485364; also: potency is read from the fitted curve at half-maximal effect; % is scaled to controls: 0 for no effect and ±100 for the full control effect; nearly all actives have a fitted effect of over 60% in size
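TGR 20 nM + NADPH 100 uM (dispensed conc.), cpd preinc 15 min RT; start with NADPH (500 uM addition) then DTNB (15 mM addition). Kinetic TNB absorbance, 405 nm filter. Four-parameter Hill fit across titration.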
* hit, by the source's call; ? = inconclusive; . = no result shown; [ ] = another dose, or the depositor's remark. Unless noted, calls follow the shape of the dose curve; as a rule, active = well fitted curve in the direction sought with a large enough effect; inconclusive = small, poorly fitted or top-dose-only effect, or another doubt; inactive = no such curve, though single readings can be large; an effect the other way counts as inactive or inconclusive.

SMILES	Pf growth 48h	CHX counter	NS1 function inh	Shiga inhibitor	Pf growth 96h	Sm TGR inh
C[S@@](=O)CCCCN=C=S	.	57*	.	-12	.	.
O=C(NNC1OC(CO)C(O)C(O)C1O)c1cccc(Br)c1 (configuration not stated)	17%	5	.	-2	-42%[5.75 µM]	-1%
c1ccc(CCCNc2nnnc3ccccc23)cc1	.	.	-7%	.	.	.
Cc1ccc(-c2cc(C(=O)Nc3ccc(S(=O)(=O)N4CC(C)OC(C)C4)cc3)[nH]n2)c(O)c1 (configuration not stated)	0.26µM*	-1	3%	8	0.66µM*	0%
COCCN1C(=NCCCOC(C)C)N[C@@H](c2ccccc2)C(C(=O)OC)=C1C	?	-1	4%	-1	18%	-22%
C/C=C/c1ccccc1OCc1ccc(C(=O)OC)o1	-7%	0	-72%	30	19%	2%
Cn1cc(C(=O)NCc2cccs2)c(=O)c2cc(S(=O)(=O)N3CCCC3)ccc21	?	-4	1%	5	-11%	0%
CCCC(NC(=O)CCl)c1ccccc1 (configuration not stated)	9.3µM*	6	12%	-4	?	45µM*
COc1ccccc1OCC(=O)Nc1cc(S(=O)(=O)N2CCCCC2)ccc1N1CCCCC1	5.2µM*	1	?	-2	2.1µM*	-4%
CCCCCCn1c(CN2CCN(Cc3ccccc3)CC2)nc2c1c(=O)n(C)c(=O)n2C	?	-3	-2%	-10	-14%	?
O=C(Cc1n[nH]c(=O)c2ccccc12)OCC(=O)c1ccccc1	7%	.	.	.	-10%	4%
Cc1nn(-c2ccccc2)c(Cl)c1/C=N/NS(=O)(=O)c1ccc(Br)cc1	3%	-3	19%	15	2%	1%
CCn1c(SCc2ccccc2F)nnc1-c1ccncc1	-19%	-3	2%	-6	-18%	4%
CC(=O)N1CCc2c(sc(NC(=O)CSc3ccc(C)cc3)c2-c2nc3ccccc3s2)C1	.	.	.	.	.	6%
Cc1c(C)c2c(c(C)c1O)CCC(C)(COc1ccc(Cc3sc(=O)[nH]c3O)cc1)O2 (configuration not stated)	.	1	.	15	.	.
COc1ccccc1N1CCN(C(=O)CSc2ccccc2)CC1	.	27*	-3%	65*	51%	-5%
COC(=O)c1ccc(NC(=O)CSCc2ccccc2)cc1	.	14	-20%	49	27%	-7%
Cc1c(NC(=O)CCC(=O)N2CCCCC2)c(=O)n(-c2ccccc2)n1C	1%	-3	12%	28	0.83µM*	0%
Cc1nn(-c2ccc(N3CCCCC3)nn2)c(C)c1CCC(=O)NCc1ccccc1	.	.	.	.	.	-1%
N#C/C(=C\C1CC=CCC1)c1nc2ccccc2[nH]1 (configuration not stated)	8.3µM*	27*	-83%	48	.	-12%
CCCC(=O)N1c2ncnn2C2(CCCCC2)[C@@H]2CCCC[C@@H]21	.	.	.	.	.	-3%
Cn1c(=O)n(CC(=O)O)c(=O)c2c1nc1n2CCCN1Cc1ccccc1	51%	3	-5%	.	?	?
COc1cccc(NC(=O)CSc2nnc(-c3ccco3)c(-c3ccco3)n2)c1	10%	-2	14%	23	18%	2.8µM*
O=C(CN(Cc1ccccc1)S(=O)(=O)c1ccc(Br)cc1)NCc1ccco1	.	15	-1%	25*	?	-36%
O=C(NNC1=NCCCCC1)Nc1cccc(Cl)c1	136%	12*	.	45	111%	0%
SMILES	Pf growth 48h	CHX counter	NS1 function inh	Shiga inhibitor	Pf growth 96h	Sm TGR inh
CC(C)(C)OC(=O)CNC(=O)c1nc[nH]c1C(=O)NCc1ccc(CNC(=O)OC(C)(C)C)cc1	?	-2	1%	-2	81%	1%
COc1ccc(C(=O)Cn2cnc3ccccc3c2=O)cc1	79%	41*	-44%	89*	131%	2%
C#CCOCCOCCOCCNc1nc(N2CCN(C(=O)[C@H]([C@@H](C)CC)n3cc(CCCN=C(N)N)nn3)CC2)nc(N2CCN(C(=O)[C@H](CCCCN)n3cc(CCCC)nn3)CC2)n1	?	-4	-41%	-13	12µM*	-7%
CCCCCCNC(=O)c1cccc(-c2ccc(C)c3ccccc23)n1	?	-3	-14%	9	?	6%
Cc1nc2ccccn2c(=O)c1NC(=O)c1ccc(F)c(F)c1	.	.	.	.	.	0%
COc1ccc(CCN(C)C(=S)Nc2cccc(C)c2)cc1OC	1.7µM*	-6	-7%	-8	?	1%
Cc1c(C)n(-c2ccc(Cl)cc2)c2ncnc(N)c12	1%	4	-23%	19	11%	0%
Cc1nnc(N2CCC(C(=O)NCCC(C)C)CC2)c2nn(-c3ccc(Cl)cc3)c(C)c12	.	.	.	.	.	0%
CCc1ccccc1NC(=O)CN1CCN(CC(=O)Nc2ccc(-c3ccccc3)cc2)CC1	14%	-2	-10%	-8	0%	1%
Cc1nc2c(C(=O)NCCc3ccccc3)cnn2c(C)c1Cc1c(F)cccc1Cl	.	.	.	.	.	6%
Cc1ccccc1S(=O)(=O)Cc1ccc(C(=O)NCCCN2CCCC(C)C2)o1 (configuration not stated)	-2%	-4	4%	-12	2.3µM*	?
Cc1cccc(C(=O)OCC(=O)N(C)CC(=O)Nc2ccc(Cl)c(C(F)(F)F)c2)c1	?	.	.	.	?	2%
CCOC(=O)CSCC(=O)Nc1c(C(=O)C2CC2)oc2ccccc12	-11%	-3	-4%	10	5.9µM*	0%
O=C(NC1CCCCCC1)c1ccc([N+](=O)[O-])s1	?	.	.	.	9.3µM*	-4%
Cc1ccc(S(=O)(=O)N(Cc2ccc(Cl)cc2)c2ccccc2C(=O)NCc2ccco2)cc1	6.6µM*	33*	16%	44*	-20%	-3%
CCCCN(CC)CCCNC(=O)C1CCN(c2nc3ccc(CC)cc3s2)CC1	.	.	.	.	.	-11%
Nc1n[nH]c(N)c1N=Nc1ccc(Cl)cc1	61%	47*	?	20	6%	3%
COc1ccc(NC(=O)C(CCCCNC(=O)OC(C)(C)C)NC(=O)OCc2ccccc2)cc1 (configuration not stated)	?	-3	-2%	-2	0.59µM*	-11%
CCOc1ccc(C(=O)Nc2ncccc2Cl)cc1	78%	42*	0%	71*	47%	-20%
Cc1ccc(Cl)cc1N1CCN(S(=O)(=O)c2cccc(S(=O)(=O)N3CCCC3)c2)CC1	-7%	-8	?	-10	?	-3%
C=C(C)c1cccc(C(C)(C)NC(=O)N2CCCC2)c1	-12%	1	7%	-9	13µM*	4%
COc1ccc(CCNC(=O)CCCn2c(=O)c3ccccc3n(CC(=O)Nc3c(C)cc(C)cc3C)c2=O)cc1OC	.	.	.	.	.	1%
O=C(Cc1ccc(Cl)cc1Cl)NCC1(N2CCOCC2)CCCCC1	-12%	3	.	-24	0%	6%
CCCCCn1c(N)c(-c2nc3ccccc3s2)c2c([N+](=O)[O-])nn(C)c(=O)c21	?	11	5%	-34	5.2µM*	-22%
CCOC(=O)Cc1c(C)nc2c(C#N)c[nH]n2c1=O	19%	0	9%	-20	38%	3%
CCC(=O)Nc1nc2ccc(NC(=O)COc3ccccc3)cc2s1	13%	12	14%	-8	-5%	-18%
O=C(O)c1ccc(COc2c(F)c(F)c(F)c(F)c2F)o1	153%	8	4%	5	116%	45µM*
